High-throughput results: PubChem BioAssay, National Center for Advancing Translational Sciences (NCATS)
In the library only some 19% were active in any assay of this set; here they are far more common.
TDP1 cell CPT = DT40-hTDP1 cell growth loss with CPT; actives 12% (n = 420,000); Potency, µM (titrated, usually from 46.2 µM), without a hit: at the highest dose activity change, negative = growth inhibition, most hits filed as inhibitors; chicken DT40 Tdp1-/-;hTDP1 cells + 20 nM CPT, ATP luminescence, 48 h; further: potency means the concentration at half of the fitted maximal effect; on the % scale 0 is the no-effect control and ±100 the full control effect; nearly all actives have a fitted effect of over 55% in size
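Chicken DT40 Tdp1-/- cells complemented with human TDP1, 400 cells/well, exposed to compounds plus 20 nM camptothecin for at least 48 h at 37 C; viability read as ATP content by CellTiter-Glo luminescence.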
HepG2 viability = HepG2 cytotoxicity, counter-screen for TGF-b inhibitors. HepG2 CAGA-GFP viability, ATP luminescence, 18 h. Potency, µM (highest dose often 46.1 µM), inactives show at the top dose activity change, negative = cytotoxicity, hits mostly cytotoxic. actives 0.76% (n = 410,000); further: potency means the concentration at half of the fitted maximal effect
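HepG2 CAGA-GFP cells (1000/well, DMEM with 1% FBS) received compound, then TGF-beta at 500 pg/mL final, and were incubated 18 hours at 37 degrees C. Viability was read by CellTiter-Glo luminescence. Media-only wells were set as complete cell-killing and DMSO as no toxicity.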
TDP1 inh = inhibitors of human tyrosyl-DNA phosphodiesterase TDP1. AID 485290. recombinant TDP1, AlphaScreen DNA substrate cleavage. Potency, µM (titrated, usually from 130 µM), for the others: at the top dose activity change, negative = inhibition, most hits filed as inhibitors. Q9NUW8. actives 0.28% (n = 350,000); further: potency means the concentration at half of the fitted maximal effect; on the % scale 0 is the no-effect control and ±100 the full control effect; nearly all actives have a fitted effect of over 40% in size
Target sequence (Q9NUW8 whole entry, looked up): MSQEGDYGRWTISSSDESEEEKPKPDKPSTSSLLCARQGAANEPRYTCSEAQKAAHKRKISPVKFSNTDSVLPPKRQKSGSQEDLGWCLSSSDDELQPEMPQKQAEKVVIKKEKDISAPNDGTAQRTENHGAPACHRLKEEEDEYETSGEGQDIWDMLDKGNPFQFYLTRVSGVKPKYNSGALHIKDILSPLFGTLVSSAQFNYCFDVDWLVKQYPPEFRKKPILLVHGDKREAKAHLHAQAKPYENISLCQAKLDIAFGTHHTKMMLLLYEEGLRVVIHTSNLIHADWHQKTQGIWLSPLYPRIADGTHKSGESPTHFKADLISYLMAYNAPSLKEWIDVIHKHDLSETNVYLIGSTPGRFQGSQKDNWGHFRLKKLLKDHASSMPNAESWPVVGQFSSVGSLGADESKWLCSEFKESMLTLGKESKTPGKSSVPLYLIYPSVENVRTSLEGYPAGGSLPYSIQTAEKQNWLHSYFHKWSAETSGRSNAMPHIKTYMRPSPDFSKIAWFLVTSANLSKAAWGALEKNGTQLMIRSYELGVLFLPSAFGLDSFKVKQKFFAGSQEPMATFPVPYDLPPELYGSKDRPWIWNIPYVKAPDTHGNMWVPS
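Tdp1 1 nM final; 15 min RT w/ cpd; substrate 15 nM, 5 min; beads 10 ug/ml, 10 min; AlphaScreen read. Neg ctrl: no enzyme.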
TGFb SMAD3 inh = blocks TGF-b signaling; HepG2 CAGA-GFP TGF-b/SMAD3 reporter, GFP fluorescence, 18 h; TGF-beta stimulated, 500 pg/mL final; Potency, µM (titrated, usually from 46.1 µM), for the others: at the top dose activity, negative = inhibition, hits mostly inhibitors; actives 1.2% (n = 410,000); AID 588855; further: potency means the concentration at half of the fitted maximal effect; on the % scale 0 is the no-effect control and ±100 the full control effect; nearly all actives have a fitted effect of over 65% in size
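Cell-based qHTS in HEPG2 carrying a CAGA-GFP Smad reporter; compounds added before 500 pg/mL final TGF-beta, 18 h incubation at 37 degrees C, GFP fluorescence quantified per cell by imaging cytometry.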
IL1B secr inh = blocks inflammasome-driven IL-1 beta release; THP-1 LPS/ATP IL-1B secretion, AlphaLISA, 16 h; active compounds read low; activity change, % at 57.5 µM; actives 4.7% (n = 360,000); in the data active means activity change below about -50%; inconclusive means mostly about -30% to -49%; further: on the % scale 0 is the no-effect control and ±100 the full control effect
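THP-1 cells pretreated 1 hr with compounds (up to 57.5 uM final), then stimulated with LPS (250 ng/mL final) plus ATP (1.25 mM final); secreted IL-1B measured by AlphaLISA after 16 hr, decreased signal indicating inhibition.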
DT40 TDP1 no CPT = qHTS for Inhibitors of human tyrosyl-DNA phosphodiesterase 1 (TDP1): qHTS in cells in absence of CPT. AID 686978, 2013. DT40 Tdp1-/- hTDP1 cells, no CPT, ATP luminescence, 48 h. Potency, µM (series often up to 46.2 µM), for the others: top-dose activity change, negative = growth inhibition, most hits filed as inhibitors. actives 15% (n = 420,000); further: potency means the concentration at half of the fitted maximal effect; on the % scale 0 is the no-effect control and ±100 the full control effect; nearly all actives have a fitted effect of over 55% in size
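Readout: luminescence from CellTiter-Glo after 30 min in the dark at RT. Cells: DT40 Tdp1-/- with stable hTDP1, 400/well. Exposure: compounds alone, ≥48 hr, 37 °C.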
Numbers without * were called inactive; ? = inconclusive; nt = not tested or not shown; ! = not confirmed by another sample; [ ] = another dose, or the depositor's remark. Unless noted, the call rests on the fitted dose curve; in most records, active means well fitted curve in the direction sought with a large enough effect; inconclusive means small, poorly fitted or top-dose-only effect, or another doubt; inactive means no such curve, though single readings can be large; an effect the other way counts as inactive or inconclusive.

SMILES | TDP1 cell CPT | HepG2 viability | TDP1 inh | TGFb SMAD3 inh | IL1B secr inh | DT40 TDP1 no CPT
COC(=O)c1ccccc1NC(=O)Cn1c(=O)n(Cc2ccccc2)c(=O)c2c(C)c(C)sc21 | 2% | 17% | 5% | 10% | 10 | -10%
Cc1sc(NC(=O)C2CCCCC2C(=O)O)c(C(N)=O)c1-c1ccc(C(C)(C)C)cc1 (configuration not stated) | -9% | -19% | 6% | -14% | 15 | -27%
CCCOc1ccccc1NC(=O)/C=C/c1ccc(OC)c(S(=O)(=O)N2CCOCC2)c1 | ? | -12% | nt | -13% | -23 | 16µM*
Cc1ccc(NC(=O)/C=C/c2ccc(S(=O)(=O)N3CCOCC3)cc2)cc1S(=O)(=O)N(C)C | ? | -2% | nt | -1% | -5 | 15µM*
COCCCNC(=S)N/N=C/c1cccc(OC)c1O | 0.82µM* | -48% | 6% | ? | -3 | 0.65µM*
CCCCN(CCCC)CC(O)c1cc(Cl)cc2c1-c1ccc(Cl)cc1C2=Cc1ccc(Cl)cc1 (configuration not stated) | 8.9µM* | -8% | nt | -20% | nt | ?
CCc1ccc(C(=O)NC(=S)Nc2ccc3c(c2)OCCO3)cc1 | ? | -9% | 5% | 28% | -5 | ?
NCCCNCCCCNC(=O)C(O)NC(=O)CCCCCCN=C(N)N (configuration not stated) | 1.2µM* | nt | nt | nt | nt | 1.2µM*
COc1ccc(NC(=O)c2cc3c(COC(C)=O)cnc(C)c3oc2=Nc2cccc(C(=O)O)c2)c(OC)c1 | -23% | -17% | nt | -12% | 19 | 26µM*
Cc1cnc(C(=O)OCC(=O)N2C(C)CCCC2C)cn1 (configuration not stated) | 3% | 3% | -3% | -5% | -1 | -8%
O=C1NC(Cc2ccccc2)c2nc3ccccc3c(=O)n2-c2cc3ccccc3cc21 (configuration not stated) | 13µM* | -5% | nt | 0% | -5 | 13µM*
C#CCOCCOCCOCCNc1nc(N2CCN(C(=O)CCCCCCCCCCNC(=O)[C@@H](CCSC)n3cc(CCO)nn3)CC2)nc(N2CCN(C(=O)CCCCCCCCCCNC(=O)[C@H](CCC(=O)O)n3cc(CCCCCN)nn3)CC2)n1 | -16% | -1% | 6% | ? | -53* | -6%
Cc1nc2ccc(S(=O)(=O)N3CCN(S(=O)(=O)c4c(F)cccc4F)CC3)cc2s1 | nt | nt | -4% | nt | nt | nt
COCCN(Cc1nc2ccccc2c(=O)[nH]1)C(=O)COc1c(C)cc(Cl)cc1C | ? | -12% | 1% | -11% | -19 | ?
Cc1cc(C(C)(C)C)c(OC(=O)[C@@H]2OC(c3ccccc3)=C[C@H]2c2ccccc2)c(C(C)(C)C)c1 | -29% | 3% | 1% | -18% | 16 | ?
COc1ccccc1N1CCN(C(=O)c2ccncc2)CC1 | -9% | 1% | 1% | 9% | 16 | ?
COc1ccc(C(=O)Nc2cccc(-c3cn4ccsc4n3)c2)c(OC)c1 | 5.2µM* | -35% | 0% | ? | nt | 6.5µM*
CC(OC(=O)CSc1ccc([N+](=O)[O-])cc1)C(=O)NCc1ccccc1 (configuration not stated) | 21µM* | -17% | 5% | -24% | -22 | 16µM*
COc1cc(C2c3cc4c(cc3C(O)C3COCC23)OCO4)cc(OC)c1OC (configuration not stated) | ? | -13% | nt | 10% | 64 | ?
COc1ccc(CN2C(=O)/C(=C/c3ccncc3)SC2=S)cc1 | 23µM* | -20% | 10% | ? | -82* | 9.2µM*
Cc1cccnc1Oc1ncccc1N | 3% | -4% | nt | -7% | 1 | -3%
CCC(C)C(=O)N1c2ccccc2C(=C2SC(C(=O)OC)=C(C(=O)OC)S2)C(=S)C1(C)C (configuration not stated) | 11µM* | -24% | 14% | ? | -59* | 13µM*
CC1CN(C(=O)Cn2cc(S(=O)(=O)CC(=O)N3CCOCC3)c3ccccc32)CC(C)O1 (configuration not stated) | -3% | 3% | 1% | 0% | -3 | 7%
COC(=O)CSc1nc(C)cc(C(F)(F)F)c1C#N | -5% | 14% | -2% | 10% | -10 | -14%
Cc1ccc(Cl)cc1NC(=O)COC(=O)CC(C)(C)CC1=NS(=O)(=O)c2ccccc2N1 | 18µM* | -36% | 1% | ? | nt | 26µM*
SMILES | TDP1 cell CPT | HepG2 viability | TDP1 inh | TGFb SMAD3 inh | IL1B secr inh | DT40 TDP1 no CPT
CC(=O)N[C@H]1[C@H]([C@H](O)[C@H](O)CO)OC(C(=O)O)=C[C@@H]1N=C(N)N | -20% | nt | nt | nt | nt | -16%
CCN(CC)CCNC(=O)c1ccc(NC(=O)c2cc(S(=O)(=O)N3CCCCC3)ccc2N2CCOCC2)cc1 | -17% | -5% | nt | ? | 14 | -16%
Cc1cccc(C(=O)N2CCN(c3ccc(C(F)(F)F)cn3)CC2)c1C | 13µM* | -13% | 6% | -3% | -26 | 21µM*
COc1ccc(CN(C(=O)CSc2nnc(-c3c[nH]c4ccccc34)o2)c2ccc(F)cc2)cc1OC | 8.2µM* | 4% | 7% | -26% | -83* | 9.2µM*
CCOc1ccc2nc(N3CCC(C(=O)NC4CCCCC4)CC3)sc2c1 | ? | -18% | 4% | -19% | 21 | ?
CCN(C(=O)CSc1nc2ccccc2c(=O)n1-c1cccc(C)c1)C1CCS(=O)(=O)C1 (configuration not stated) | 16µM* | 8% | -5% | ? | -23 | ?
CCC(=O)c1ccc(OCC(=O)Nc2cc(S(=O)(=O)N3CCCCC3)ccc2N2CCN(CC)CC2)cc1 | ? | -74% | 1%[0.505 µM] | -16% | -16 | 18µM*
CCOC(=O)c1cnc2c(Cl)c(Cl)ccc2c1N1CCN(C)CC1 | -22% | -47% | 1% | 1% | -50* | -18%
Cc1ccc(/C=C/c2onc(C)c2S(=O)(=O)N2CCC(C(=O)Nc3ccccc3C(F)(F)F)CC2)cc1 | -10% | -10% | 3% | -2% | nt | -2%
CCCC(=O)Nc1ccc(C(=O)NNC(=S)NC(=O)c2cccs2)cc1 | ? | -5% | 12% | ? | 14 | ?
CN(C)S(=O)(=O)N(CC(=O)N1CCN(Cc2ccccc2)CC1)c1ccccc1 | ? | -19% | nt | 4% | 16 | -12%
Cc1ccccc1OCCNc1cc(N2CCN(CCO)CC2)ccc1[N+](=O)[O-] | ? | -35% | 5% | -9% | -76* | ?
O=C(Nc1nnc(S(=O)(=O)N2CCCc3ccccc32)s1)c1ccccc1 | ? | -31% | 5% | ? | nt | ?
Cc1ccc(S(=O)(=O)CC2CSc3nc(N)cc(=O)n32)cc1 (configuration not stated) | -2% | 5% | -1% | 0% | -26 | -9%
CCCCNc1ncnc2c1cnn2-c1ccc(Cl)cc1 | 3.7µM* | -4% | 3% | ? | -4 | 4.6µM*
COc1ccc(NC(=O)c2oc3ccccc3c2NC(=O)c2cc(=O)c3ccccc3o2)cc1 | ? | -20% | 4% | 6% | nt | ?
CC(C)C(c1nnnn1C(C)(C)C)N1CCOCC1 (configuration not stated) | -9% | -5% | 3% | -3% | 5 | -19%
CC(=O)C(Sc1nc(-c2ccccc2Cl)nc2c1c(=O)n(C)c(=O)n2C)C(=O)N(C)C (configuration not stated) | ? | -1% | 5% | ? | nt | ?
COc1c(F)c(F)c(C(=O)Nc2ccc(-c3nc4ccccc4[nH]3)cc2)c(F)c1F | 6.5µM* | 30% | 5% | 28% | 9 | 4.6µM*
CNC(=O)/C(C#N)=C\c1cc(C)n(-c2ccc(N3CCOCC3)cc2)c1C | ? | 1% | 6% | 6% | 16 | ?
